# Test results published in the supplement of paper PMC4894684.
# Structures can show the parent of a compound that is named as a salt. ± gives the standard deviation of the averaged measurements. Hit rate of the full screen: of about 1,000 compounds, about 15 (2%) showed an effect of 50% or more. What follows is part of a selection rich in strong results, with near analogues and random picks from the rest.
# System: HFF
# Test: uninfected host cell viability relative to vehicle control; higher = less host cell toxicity
# Conditions: 5 µM; 72 h; oxygen 21 %
row,SMILES,uninfected host cell viability
1,CCOC(=O)[C@@H](C)Oc1cccc2c(=O)n(CC(=O)Nc3ccc4c(c3)OCCO4)ccc12,84.7 ± 0.99%
2,CN(Cc1ccccc1)C(=O)[C@H](Cc1ccc2ccccc2c1)NC(=O)[C@@H]1C[C@@H](O)CN1C(=O)c1cn(C)c2ccccc12,83.97 ± 0.68%
3,CCC(NC(C)C)C(O)c1ccc(O)c2[nH]c(=O)ccc12 (stereo not drawn) [Procaterol hydrochloride],87.5 ± 1.7%
4,COCC(=O)O[C@]1(CCN(C)CCCc2nc3ccccc3[nH]2)CCc2cc(F)ccc2[C@@H]1C(C)C [Mibefradil dihydrochloride],79.7 ± 4.6%
5,Cc1ccc2c(c1)c1c3n2CCNC3CCC1 (stereo not drawn) [Pirlindole mesylate],88 ± 6.3%
6,Clc1cccc(Nc2nnc(-c3ccccc3)c3ccccc23)c1,85.8 ± 0.91%
7,COC(=O)C1=C(C)NC(C)=C(C(=O)OCCCN2CCC(c3ccccc3)(c3ccccc3)CC2)[C@H]1c1cccc([N+](=O)[O-])c1 [(S)-(+)-Niguldipine hydrochloride],76.95 ± 0.17%
8,C[C@H](NC(=O)c1sccc1OCc1ccc(Cl)cc1)c1ccccc1,115 ± 1.5%
9,COc1cc2ncn(-c3cc(OCc4ccccc4C(F)(F)F)c(C(N)=O)s3)c2cc1OC,83.8 ± 1.1%
10,Nc1nc(NCC2CCC(CNS(=O)(=O)c3cccc4ccccc34)CC2)nc2ccccc12 (stereo not drawn),58.6 ± 2.7%
11,O=C1CC2(CCCC2)CC(=O)N1CCNCC1COc2ccccc2O1 (stereo not drawn),85.64 ± 0.64%
12,CCn1c(=O)[nH]c2ccccc21,95.8 ± 5.6%
13,NC(=O)N1C(=O)/C(=C(\O)c2cccs2)c2cc(Cl)ccc21 [Tenidap],89.1 ± 2%
14,COc1ccc(Cl)cc1NC(=O)Nc1cc(C)nc2ccccc12,70.73 ± 0.28%
15,Cn1cc(C2=C(c3cn(CCCSC(=N)N)c4ccccc34)C(=O)NC2=O)c2ccccc21 [Ro 31-8220 mesylate],14.2 ± 0.54%
16,CNc1cc(OC)c(C(=O)NC2CCN(Cc3ccccc3)C2C)cc1Cl (stereo not drawn) [Nemonapride],86.9 ± 6.9%
17,CC(C)c1ccc2c(c1)CC[C@H]1[C@](C)(CN)CCC[C@]21C [Lylamine hydrochloride],87.8 ± 1.4%
18,Nc1nc2c(ccc3ccccc32)s1,77.6 ± 1.3%
19,NC(N)=Nc1ccc(Cl)cc1 [4-Chlorophenylguanidine hydrochloride],87.3 ± 2.5%
20,COc1ccc(-c2nc(C(=O)N3CCN(C)CC3)sc2-c2ccc(OC)cc2)cc1,81.4 ± 4.7%
21,COC(=O)C1=C(C)NC(C)=C(C(=O)OC(C)C)C1c1cccc2nonc12 (stereo not drawn) [Isradipine],104 ± 7.9%
22,Cc1cc(/C(=C/Nc2ccc(Cl)cc2)C(=O)Nc2ccc(Cl)cc2)on1,86.9 ± 4.8%

row,SMILES,uninfected host cell viability
1,CN(C)C(=O)C(=O)c1cn(C)c2cc(Cl)c(C(=O)N3CCC(Cc4ccc(F)cc4)CC3)cc12,88.4 ± 2.3%
2,Cc1nn(C)c2nc(NNC(=O)Nc3cc(Cl)nc(Cl)c3)cc(C(C)C)c12,89.2 ± 3.1%
3,CCCCCCCCCCCC1=C(O)C(=O)C=C(O)C1=O [Embelin],83.69 ± 0.49%
4,CCCCC1CCC(c2nc(-c3ccncc3)no2)CC1 (stereo not drawn),102 ± 3.9%
5,C=C1/C(=C\C=C2/CCC[C@]3(C)[C@@H]([C@H](C)/C=C/[C@@H](O)C4CC4)CC[C@@H]23)C[C@@H](O)C[C@@H]1O [Calcipotriol],83.9 ± 3.1%
6,Cc1c(C(=O)NN2CCOCC2)nn(-c2ccc(Cl)cc2Cl)c1-c1ccc(I)cc1,90.8 ± 2.4%
7,O=C(O)Cc1cccc(OCCCN(Cc2cccc(C(F)(F)F)c2Cl)CC(c2ccccc2)c2ccccc2)c1 [GW 3965 hydrochloride],99.5 ± 3.2%
8,NC(=O)CCCCn1ccc(NC(N)=NCC(F)(F)F)n1,85.9 ± 2.3%
9,CCCCC[C@H](O)/C=C/[C@H]1[C@H](O)CC(=O)[C@@H]1CCCCCCC(=O)O [Alprostadil],91.7 ± 4.5%
10,CC[C@@H]1Cn2c(c3nc(-c4ccccc4)nc-3n(C)c2=O)N1,89.2 ± 4.1%
11,CS(=O)(=O)Nc1c(O)ccc2c1CCCC2C1=NCCN1 (stereo not drawn),84.9 ± 2.8%
12,CC1(C)CCC(C)(C)c2cc(C3(c4ccc(C(=O)O)cc4)OCCO3)ccc21,93.1 ± 2.3%
13,O=C1NN(C(=O)Nc2ccc(Br)cc2)[C@@H](c2ccccc2)[C@@H]1c1ccccc1,91.67 ± 0.67%
14,O=C(c1ccc(Nc2nccc(-c3cc4ccccc4s3)n2)cc1)N1CCC(N2CCCC2)CC1,14.9 ± 0.68%
15,O=C(NCCCCN1CCN(c2cccc(Cl)c2Cl)CC1)c1ccc2c(c1)Cc1ccccc1-2,88.9 ± 4%
16,O=C(NCCCN1CCCCCC1)C(c1ccccc1)C1CCCCC1 (stereo not drawn),88.8 ± 4.6%
17,CCc1c2c(nc3ccc(O)cc13)-c1cc3c(c(=O)n1C2)COC(=O)[C@]3(O)CC,77.3 ± 8.2%
18,COc1ccc2[nH]c([S+]([O-])Cc3ncc(C)c(OC)c3C)nc2c1 (stereo not drawn) [Omeprazole],85.1 ± 2.2%
19,CCC(=O)NC1Cc2ccccc2C(c2ccccc2)C1 (stereo not drawn),99.58 ± 0.97%
20,Oc1nc(-c2ccc(C(F)(F)F)cc2)nc2c1CSCC2,83.2 ± 2.4%
21,CCOc1ccc(Nc2nc(-c3c(C)nc4ccccn34)cs2)cc1,73.8 ± 2.5%
